We go through 40 compounds from PubChem BioAssay (EPA / NIEHS).

Molecules are shown by their SMILES. Activity calls are given as the source filed them. Rule for the calls: active = hit-call score of the fitted dose curve at least 0.9, where 1 is the maximum; inactive = score below 0.9.

A short description of this assay: CCTE_Harrill_HTTr_Apoptosis_MCF7: CCTE's 6-hour Apoptosis Assessment for the High-Throughput Transcriptomics (HTTr) Platform, in MCF-7 cells cultured in DMEM + 10% fetal bovine serum, Harrill Lab (AID 2284011). The text has this: This is a cell-based assay that evaluates apoptosis using high content imaging to evaluate activation of caspase-3/7 using the CellEvent Caspase 3/7 Green detection reagent in 384-well format.One of seven assay components measured from the CCTE_Harrill_HTTr_Apoptosis assay. This was part of a full screening experiment. This is a cell-based assay that evaluates apoptosis in MCF-7 cells cultured in DMEM + 10% fetal bovine serum. High content imaging is used to evaluate activation of caspase-3/7 using the CellEvent Caspase 3/7 Green detection reagent. Measurements are taken at 6 hours after chemical dosing in 384-well format.The assay component endpoint CCTE_Harrill_HTTr_Apoptosis_MCF7 was analyzed with bidirectional fitting relation to DMSO as the negative control and baseline of activity. Using a type of viability reporter, gain-of-signal activity can be used to evaluate activation of caspase-3/7 using the CellEvent Caspase 3/7 Green detection reagent to understand changes in apoptosis. To generalize the intended target to other relatable targets, this assay endpoint is annotated to cell cycle, where the subfamily is apoptosis.
Chemicals were tested in MCF7 cells in an eight point dilution series with a six hour exposure duration.
Take `CCCCCCCCCC[N+](C)(C)[O-]`: the result was inactive.

By AC50 is commonly meant the concentration at which the activity in the assay is half-maximal. With `CN(C)CCCN1c2ccccc2Sc2ccc(Cl)cc21`, the AC50 is 50 µM (active).

In the case of `O=C(Oc1ccccc1)c1cccc(C(=O)Oc2ccccc2)c1`, the outcome was inactive.

Consider `O=[Si]=O`, for which the result was inactive.

Take `O=C(O)CC(O)(CC(=O)O)C(=O)O`: the result was inactive.

As for `CCc1cc(C2=C(C(=O)O)N(c3ccccc3C(F)(F)F)S(=O)(=O)c3ccccc32)cc2c1OCO2`, the outcome was inactive.

Turning to `C=CCCCCCCCCCCCC`, the outcome was inactive.

With `Oc1ccc(O)cc1`, the outcome was inactive.

Turning to `O=C1O[C@H]([C@H](O)CO)C(O)=C1O`, the result was inactive.

For `CC(C)NCC(O)c1ccc(O)c(O)c1` (stereo not given), the result was inactive.

Regarding `CO[C@@H]1COCC[C@@H]1N[C@@H]1CC[C@@](C(=O)N2CCc3ncc(C(F)(F)F)cc3C2)(C(C)C)C1`, the result was inactive.

Consider `CC(C)OC(=O)C(C)(C)Oc1ccc(C(=O)c2ccc(Cl)cc2)cc1`, for which the outcome was inactive.

As for `CCCCCCC(CCCCCCCCCCC(=O)OCC(COC(C)=O)OC(C)=O)OC(C)=O` (stereo not given), the result was inactive.

As for `O=C(NS(=O)(=O)/C=C/c1cccs1)c1ccc(F)cc1Br`, the result was inactive.

With `CC1=C(C)S(=O)(=O)CCS1(=O)=O`, the result was inactive.

As for `O=C1OC(c2ccc(O)cc2)(c2ccc(O)cc2)c2ccccc21`, the result was inactive.

Take `CC(=O)S[C@H](C(=O)N[C@H]1Cc2ccccc2[C@H]2CCC[C@@H](C(=O)O)N2C1=O)C(C)C`: the result was inactive.

Turning to `CN(C)C(=O)NC1(c2ccccc2)CCN(CC[C@@]2(c3ccc(F)c(F)c3)CN(C(=O)c3ccccc3)CCO2)CC1`, the outcome was inactive.

With `CCCCCCC(C=O)=Cc1ccccc1`, the outcome was inactive.

Regarding `COC(=O)CCCC(=O)OC`, the result was inactive.

As to `NC(=Nc1ccccc1)Nc1ccccc1`, the outcome was inactive.

`CC(N)=O`: the result was inactive.

For the compound `Cc1ccc(C(C)(C)C)c(O)c1`, the result was inactive.

Regarding `COC(=O)CCC(=O)OC`, the result was inactive.

For `COc1ccc(C(=O)Nc2nc3ccccc3c(NCc3ccccc3)c2C#N)cc1`, the result was inactive.

On to `CCc1nc(N)nc(N)c1-c1ccc(Cl)cc1`, for which the result was inactive.

For the compound `CCCCC(CC)COC(=O)CCCCCCCC(=O)OCC(CC)CCCC` (stereo not given), the result was inactive.

Take `Cc1cn([C@H]2C=C[C@@H](CO)O2)c(=O)[nH]c1=O`: the result was inactive.

Take `CC(=O)O[C@]1(C(C)=O)CC[C@H]2[C@@H]3C=C(Cl)C4=CC(=O)[C@@H]5C[C@@H]5[C@]4(C)[C@H]3CC[C@@]21C`: the result was inactive.

On to `CCCCOC(=O)CCCCC(=O)OCCCC`, for which the result was inactive.

On to `CC(=O)OC1CC(C)OC(C)O1` (stereo not given), for which the outcome was inactive.

With `O=C1CCCCC1`, the result was inactive.

Turning to `CC(C)COC(=O)CCCCC(=O)OCC(C)C`, the outcome was inactive.

Turning to `OCC(O)CO`, the result was inactive.

Turning to `CC(C)(C)c1ccccc1`, the outcome was inactive.

For `COc1ccc(OC(F)(F)F)cc1CN[C@H]1CCCN[C@H]1c1ccccc1`, the result was inactive.

As to `CS(=O)(=O)c1ccc([C@@H](C[C@H]2CCC(=O)C2)C(=O)Nc2cnccn2)cc1Cl`, the outcome was inactive.

As for `C/C=C/c1ccc(OC)cc1`, the result was inactive.

For the compound `CCCCC(CC)CO` (stereo not given), the outcome was inactive.

Take `NC1CCCCC1`: the outcome was inactive.
